Screens (PubChem)
Vif imaging = inhibitors of HIV Vif | HEK293T cells, Vif self-association by quenched fluorescence, imaging, 24 h | inhibition, % at 7.49 µM | hit rate 0.35% among 340,000 | AID 602346; in the data active means inhibition above about 50%, passing the limit was not always enough
SKN-1 block = C. elegans SKN-1 inhibition | C. elegans VP596 Pgst-4::GFP/RFP ratio, acrylamide-induced, 24 h | AID 624304 | hit rate 0.49% among 360,000 | inhibition, % at 21.8 µM;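 active means interference check ratio from 0.5 to 1.5 plus GFP to RFP signal ratio inhibition reaching or exceeding a fixed threshold, cut at about 30% in these data, passing the limit was not always enough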
NadD inh = blocks S. aureus nicotinate mononucleotide adenylyltransferase. purified NadD enzyme, colorimetric absorbance read-out. inhibition, % at 20 µM. hit rate 0.78% among 360,000; in the data active means inhibition above about 26%
NR3A LBD binder = NR3A (human) ligand-binding domain modulation; NR3A LBD differential scanning fluorimetry, Tm shift; 0% = protein alone, 100% = glycine-bound protein; Tm shift relative to glycine control, % at 25 µM; hit rate 2.5% among 340,000;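 active means melting temperature shift of at least 10% of the positive control shift, at one fixed dose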
SMARCA2 activ = activators of SMARCA2 function; MG213 cells, MMTV-luciferase reporter, dexamethasone, overnight; activation, % at 9.1 µM; hit rate 1% among 370,000; in the data active means activation above about 7.8%;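 further: 0% = vehicle wells and 100% = reference activator wells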
esBAF inh = blocks esBAF chromatin remodeling in mouse ES cells; reporter increase, % at 12.5 µM; Bmi1-luciferase knock-in reporter, 24 h; 100% = twice the neutral-well signal; hit rate 2% among 350,000; in the data active means activation above about 40%;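 further: 0% = median of the plate's neutral control wells and 100% = double that signal; a rise in the Bmi1 reporter signal indicates esBAF inhibition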
SMARCA2 act conf = confirmation of SMARCA2 (BRM) function activators. MG213 cells, MMTV-luciferase with dexamethasone, luminescence, overnight; MG213 cells expressing E1A, Rb sequestered; DMSO wells 0%, reference activator 100%. hit rate 30% among 3,500. shares compounds with SMARCA2 activ. activation, % at 9.1 µM;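 active means activation above its plate's cutoff, the mean activation of tested wells plus 3 SD, cut at about 7.9% in these data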
GAL4-VP16 Luc = counter-screen for SMARCA2 activators: GAL4-VP16 luciferase reporter activation; HEK293 GAL4-VP16 pG5luc reporter, luciferase luminescence; scaled: DMSO wells 0%, SAHA wells 100%; shares compounds with SMARCA2 activ; activation, % at 9.1 µM; AID 686939; hit rate 41% among 3,500;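 active means activation above the solvent-only control well mean plus 3 SD, averaged across control plates, cut at about 5.2% in these data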
Active calls of the source: *; / = no result shown. The list is not random: actives were taken first. Their share in the collection is about 5.2%.

SMILES | Vif imaging | SKN-1 block | NadD inh | NR3A LBD binder | SMARCA2 activ | esBAF inh | SMARCA2 act conf | GAL4-VP16 Luc
Cc1ccc2cc(NC(=O)c3cccc(F)c3)ccc2n1 | 2.0 | 6.4 | 2.0 | 3.7 | 8.1* | 15.8 | 18.7* | 4.7
O=C(/C=C/c1ccccc1Cl)Nc1cccnc1 | 5.3 | 15.9 | 1.8 | 0.4 | 9.0* | 8.9 | 8.3* | 7.5*
COc1cccc(NC(=O)CSc2nc(C)cs2)c1 | 9.3 | 23.7 | -3.1 | -1.0 | 0.5 | 4.5 | / | /
Cc1ccc(S(=O)(=O)N/N=C\c2ccc(Cl)c([N+](=O)[O-])c2)cc1 | / | 5.5 | 1.9 | 2.2 | 10.9* | -0.4 | 0.7 | -0.5
C[C@H](O)C#Cc1cnc2c(c1)C(=O)N([C@H](C)CO)C[C@H](C)[C@H](CN(C)C(=O)Cc1ccncc1)O2 | / | / | / | / | / | -3.2 | / | /
C#CCn1c(O)c(N=NC(=O)CNC(=O)c2cccnc2)c2ccccc21 | 4.5 | -2.0 | -1.5 | -0.9 | 9.8* | -7.3 | -0.4 | 0.6
Cc1ccnc(NC(=O)c2cccc(S(=O)(=O)N3CCN(c4ccccc4)CC3)c2)c1 | -1.9 | 19.0 | -1.0 | / | 2.9 | -43.4 | / | /
COc1cc2nc(NC(=O)c3ccccc3)[nH]c(=O)c2cc1OC | / | 17.3 | 1.1 | -2.3 | -3.8 | -7.4 | / | /
CCN(CCNC(=O)C1CCN(S(C)(=O)=O)CC1)c1ccccc1 | 10.4 | 2.1 | -9.2 | -1.0 | -2.8 | -9.8 | / | /
COc1ccc(C(=O)NCC2(c3ccc(OC)c(OC)c3)CCCC2)cc1OC | -4.8 | 15.0 | -0.8 | / | 8.9* | -3.1 | -0.8 | -0.6
CC(=O)c1c(C)nc(-c2ccccc2)nc1N | 9.5 | 12.0 | -3.2 | -1.0 | -0.4 | 7.8 | / | /
Cc1ccc(S(=O)(=O)Nc2ccc3c(c2)C(=O)N([C@@H](C)CO)C[C@H](C)[C@H](CN(C)CC2CCCCC2)OCCCC[C@@H](C)O3)cc1 | / | / | / | / | / | 0.1 | / | /
Cc1sc(=NC(=O)c2ccco2)n(C)c1-c1ccc(F)cc1 | 4.8 | 17.3 | -4.3 | 0.8 | 8.8* | / | 13.8* | 11.6*
O=C(Nc1cccn2ncnc12)c1ccc(Cl)cc1 | -12.0 | 14.0 | 2.3 | -0.3 | -0.1 | 14.9 | / | /
CCN(CC)S(=O)(=O)c1ccc(N/N=C(\C)c2ccncc2)nc1 | -3.6 | -3.6 | -8.3 | -0.7 | 1.2 | -2.8 | / | /
O=c1/c(=C/c2ccc([N+](=O)[O-])cc2)sc2n1CCCN=2 | 6.1 | -1.8 | 5.4 | -8.3 | 8.7* | / | 11.5* | 12.6*
O=C(NC1CC1)c1cccc(NC(=O)C2CCCCC2)c1 | 0.4 | -3.9 | 4.3 | -0.1 | 8.1* | -0.8 | 0.3 | 0.6
CCN1CCN(c2cc(C)c3cc(NC(=O)c4cc(OC)cc(OC)c4)ccc3n2)CC1 | 13.0 | -12.3 | -11.4 | 1.1 | 9.9* | 12.4 | 13.5* | 5.5*
COc1ccc(NC(=O)C2CCCN(S(=O)(=O)c3ccc4[nH]c(=O)ccc4c3)C2)cc1 (centres undefined) | 24.2 | -4.4 | -3.1 | 0.7 | -0.9 | 4.9 | / | /
CN(C)C(=O)C[C@@H]1C[C@H]2c3cc(NC(=O)Nc4ccccc4)ccc3O[C@H]2[C@@H](CO)O1 | / | / | / | / | / | 2.6 | / | /
CC(C)(C)c1ccc2cccc(F)c2n1 | / | 12.4 | -2.7 | / | 9.4* | -2.0 | -1.3 | 1.0
CO[C@H]1CN(C)C(=O)c2ccc(NS(=O)(=O)c3ccccc3C)cc2OC[C@@H](C)NC[C@H]1C | / | / | / | / | / | -0.7 | / | /
CS(=O)(=O)Nc1ccc2c(c1)[C@H]1C[C@@H](CC(=O)NCc3ccccn3)O[C@H](CO)[C@H]1O2 | / | / | / | / | / | -2.3 | / | /
COc1ccc(C(=O)Nc2ccc3c(c2)OCCO3)cc1 | 11.6 | -4.0 | -7.2 | -34.1 | 8.0* | -26.9 | 4.8 | 10.0*
COCCNC(=O)C[C@H]1CC[C@H]2[C@@H](COC[C@@H](O)CN2C(=O)Nc2ccccc2OC)O1 | / | / | / | / | / | -2.9 | / | /
SMILES | Vif imaging | SKN-1 block | NadD inh | NR3A LBD binder | SMARCA2 activ | esBAF inh | SMARCA2 act conf | GAL4-VP16 Luc
Cc1ccc(C(=O)Nc2cccnc2Cl)cc1Cl | 10.4 | 6.7 | 0.8 | 1.1 | 8.3* | 53.9* | 9.1* | 7.5*
Cc1cccc(NC(=O)c2nc[nH]c2C(=O)Nc2cc(Br)ccc2F)c1 | -2.0 | -22.2 | 14.3 | / | -3.1 | -6.2 | / | /
Cc1ccc(COC(=O)CCc2nc3ccccc3c(=O)[nH]2)cc1 | -8.6 | 5.4 | -3.7 | -0.5 | -2.2 | -4.3 | / | /
Cc1c(C(=O)OCC(=O)c2ccc3c(c2)OCCO3)oc2ccccc12 | -4.0 | 3.4 | -7.9 | -2.7 | 8.0* | 31.3 | 4.2 | 2.5
Cc1noc(C)c1S(=O)(=O)Nc1ccc2c(c1)C(=O)N([C@H](C)CO)C[C@H](C)[C@@H](CN(C)Cc1ccc(C(F)(F)F)cc1)OCCCC[C@H](C)O2 | / | / | / | / | / | 10.9 | / | /
O=C(Nc1ncccn1)c1ccc([N+](=O)[O-])o1 | 14.1 | 3.5 | 2.5 | 0.7 | 14.7* | / | 10.0* | 0.8
COCCN(C(=O)Cc1cccs1)c1nnc(-c2cccnc2)s1 | -3.3 | 21.7 | 3.7 | -1.5 | 3.6 | 3.6 | / | /
O=C(Nc1cccc([N+](=O)[O-])c1)c1ccc([N+](=O)[O-])o1 | 5.3 | 5.7 | 2.8 | / | 15.3* | -70.2 | 19.4* | 2.0
CCOc1ccc(CCNC(=O)COC(=O)c2cccs2)cc1OCC | -13.1 | -14.1 | -2.4 | 0.8 | -1.1 | -2.9 | / | /
O=C(OCC(=O)N1CCCC1=O)c1nc(Cl)c(Cl)c(Cl)c1Cl | -1.2 | -17.9 | -7.1 | 3.8 | 34.0* | -12.3 | 7.2 | 3.6
COc1ccc(NC(=O)Nc2ccc3c(c2)C(=O)N([C@@H](C)CO)C[C@H](C)[C@H](CN(C)C(=O)NC2CCCCC2)OCCCC[C@H](C)O3)cc1 | / | / | / | / | / | -1.6 | / | /
O=C(NCC[C@H]1CC[C@H](NS(=O)(=O)Cc2ccccc2)[C@@H](CO)O1)C1CCCC1 | / | / | / | / | / | -2.7 | / | /
CO[C@@H]1CN(C)C(=O)c2ccc(NC(=O)Cc3ccccc3)cc2OC[C@@H](C)N(CCc2ccccc2)C[C@H]1C | / | / | / | / | / | 2.1 | / | /
COc1ccc2oc(=Nc3ccccc3)c(-c3nc4ccccc4[nH]3)cc2c1 | -7.4 | -3.7 | 1.5 | 2.1 | 11.1* | / | 1.9 | 9.8*
